{
  "source": "the supplement of paper PMC4206461",
  "note": "Unmarked numbers belong to inactive results.",
  "data": [
    {"tested_on": "Pseudomonas aeruginosa PA14 wild type", "test": "respiration area under curve with compound as sole nitrogen source, 24 h (OmniLog AUC (arbitrary units)); higher = more respiration / better utilisation as nitrogen source, active = 2000 or more", "protocol": "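Biolog Phenotype MicroArray plates PM6-PM8: each di/tripeptide is the sole nitrogen source (IF-0 medium with succinate/ferric citrate and dye mix A). Tetrazolium reduction was read in the OmniLog every 15 min for 24 h at 37°C and summarised as area under the respiration curve (arbitrary units). The paper counts values below 2000 as no respiration and above 8000 as solid respiration. Replicate datasets are averaged.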", "values": [
      {"smiles": "CSCCC(NC(=O)C(N)C(C)C)C(=O)O", "note": "(stereo not given) (plate: PM8)", "respiration area under curve": "4440 (active)"},
      {"smiles": "NC(N)=NCCC[C@H](N)C(=O)N[C@@H](Cc1ccc(O)cc1)C(=O)O", "note": "(plate: PM6)", "respiration area under curve": "9840 (active)"},
      {"smiles": "CC(C)C(NC(=O)C1CCCN1)C(=O)O", "note": "(stereo not given) (plate: PM8)", "respiration area under curve": "7080 (active)"},
      {"smiles": "CSCC[C@H](NC(=O)[C@H](C)N)C(=O)O", "note": "(plate: PM8)", "respiration area under curve": "6360 (active)"},
      {"smiles": "CC(C)C[C@H](N)C(=O)N[C@H](C(=O)O)C(C)C", "note": "(plate: PM7)", "respiration area under curve": "9910 (active)"},
      {"smiles": "CC[C@H](C)[C@H](N)C(=O)N[C@@H](CCCN=C(N)N)C(=O)O", "note": "(plate: PM6)", "respiration area under curve": "9480 (active)"},
      {"smiles": "N[C@@H](CO)C(=O)N[C@@H](CC(=O)O)C(=O)O", "note": "(plate: PM8)", "respiration area under curve": "4090 (active)"},
      {"smiles": "N[C@@H](CCC(=O)O)C(=O)N[C@@H](Cc1c[nH]c2ccccc12)C(=O)O", "note": "(plate: PM6)", "respiration area under curve": "2740 (active)"},
      {"smiles": "N[C@@H](Cc1ccccc1)C(=O)NCC(=O)NCC(=O)O", "note": "(plate: PM8)", "respiration area under curve": "8700 (active)"},
      {"smiles": "CC(C)C[C@@H](N)C(=O)NCC(=O)O", "note": "(plate: PM8)", "respiration area under curve": 0.4},
      {"smiles": "CC(C)C[C@H](NC(=O)[C@H](CC(C)C)NC(=O)[C@@H](N)CC(C)C)C(=O)O", "note": "(plate: PM8)", "respiration area under curve": "5700 (active)"},
      {"smiles": "N[C@@H](CO)C(=O)N[C@@H](Cc1ccc(O)cc1)C(=O)O", "note": "(plate: PM7)", "respiration area under curve": "6130 (active)"},
      {"smiles": "N[C@@H](Cc1ccccc1)C(=O)N1CCC[C@H]1C(=O)O", "note": "(plate: PM7)", "respiration area under curve": "11400 (active)"},
      {"smiles": "N[C@@H](CO)C(=O)N1CCC[C@H]1C(=O)O", "note": "(plate: PM7)", "respiration area under curve": "14600 (active)"},
      {"smiles": "CC(C)C[C@H](NC(=O)[C@@H](N)CCCN=C(N)N)C(=O)O", "note": "(plate: PM6)", "respiration area under curve": "9430 (active)"},
      {"smiles": "CSCCC(N)C(=O)NC(CCSC)C(=O)O", "note": "(stereo not given) (plate: PM7)", "respiration area under curve": 0},
      {"smiles": "NCC(=O)N1CCC[C@H]1C(=O)O", "note": "(plate: PM6)", "respiration area under curve": "9130 (active)"},
      {"smiles": "N[C@@H](Cc1ccccc1)C(=O)N[C@@H](CO)C(=O)O", "note": "(plate: PM7)", "respiration area under curve": "7630 (active)"},
      {"smiles": "NC(N)=NCCC[C@H](NC(=O)[C@@H](N)CCCN=C(N)N)C(=O)O", "note": "(plate: PM6)", "respiration area under curve": "10100 (active)"},
      {"smiles": "N[C@@H](Cc1ccc(O)cc1)C(=O)N[C@@H](Cc1ccc(O)cc1)C(=O)O", "note": "(plate: PM7)", "respiration area under curve": "7080 (active)"},
      {"smiles": "NCC(=O)NCC(=O)NCC(=O)O", "note": "(plate: PM8)", "respiration area under curve": "7740 (active)"},
      {"smiles": "N[C@@H](Cc1c[nH]c2ccccc12)C(=O)N[C@@H](CCC(=O)O)C(=O)O", "note": "(plate: PM7)", "respiration area under curve": 633},
      {"smiles": "NC(N)=NCCC[C@H](N)C(=O)N[C@@H](Cc1ccccc1)C(=O)O", "note": "(plate: PM6)", "respiration area under curve": "9420 (active)"},
      {"smiles": "CSCC[C@H](NC(=O)[C@@H](N)[C@@H](C)O)C(=O)O", "note": "(plate: PM7)", "respiration area under curve": "4960 (active)"},
      {"smiles": "NC(=O)C[C@H](NC(=O)[C@@H](N)CO)C(=O)O", "note": "(plate: PM8)", "respiration area under curve": "12500 (active)"},
      {"smiles": "CC(C)[C@H](NC(=O)[C@@H](N)CC(=O)O)C(=O)O", "note": "(plate: PM6)", "respiration area under curve": "4290 (active)"},
      {"smiles": "CSCCC(N)C(=O)NC(CCCN=C(N)N)C(=O)O", "note": "(stereo not given) (plate: PM7)", "respiration area under curve": "14600 (active)"},
      {"smiles": "NC(=O)CC[C@H](N)C(=O)N[C@@H](CCC(=O)O)C(=O)O", "note": "(plate: PM8)", "respiration area under curve": "9650 (active)"},
      {"smiles": "N[C@@H](Cc1ccccc1)C(=O)N[C@@H](Cc1ccccc1)C(=O)O", "note": "(plate: PM7)", "respiration area under curve": "5220 (active)"},
      {"smiles": "NC(=O)C[C@H](N)C(=O)N[C@@H](CCC(=O)O)C(=O)O", "note": "(plate: PM6)", "respiration area under curve": "5930 (active)"},
      {"smiles": "CC(C)C[C@H](NC(=O)[C@@H]1CCCN1)C(=O)O", "note": "(plate: PM7)", "respiration area under curve": "7810 (active)"},
      {"smiles": "CSCC[C@H](NC(=O)[C@@H](N)CO)C(=O)O", "note": "(plate: PM7)", "respiration area under curve": "4420 (active)"},
      {"smiles": "CC(C)C[C@H](N)C(=O)N[C@@H](Cc1ccccc1)C(=O)O", "note": "(plate: PM6)", "respiration area under curve": "6750 (active)"},
      {"smiles": "C[C@H](N)C(=O)N[C@@H](CC(=O)O)C(=O)O", "note": "(plate: PM8)", "respiration area under curve": "10500 (active)"},
      {"smiles": "CSCC[C@H](N)C(=O)N1CCC[C@H]1C(=O)O", "note": "(plate: PM7)", "respiration area under curve": "8120 (active)"},
      {"smiles": "N[C@@H](Cc1c[nH]c2ccccc12)C(=O)NCC(=O)O", "note": "(plate: PM7)", "respiration area under curve": "3340 (active)"},
      {"smiles": "CC(C)C[C@H](NC(=O)[C@@H](C)N)C(=O)O", "note": "(plate: PM8)", "respiration area under curve": 626},
      {"smiles": "CSCC[C@H](N)C(=O)N[C@@H](CC(=O)O)C(=O)O", "note": "(plate: PM7)", "respiration area under curve": "4700 (active)"},
      {"smiles": "N[C@@H](Cc1c[nH]c2ccccc12)C(=O)N[C@@H](Cc1ccc(O)cc1)C(=O)O", "note": "(plate: PM7)", "respiration area under curve": 1070},
      {"smiles": "CSCC[C@H](N)C(=O)N[C@@H](Cc1ccccc1)C(=O)O", "note": "(plate: PM7)", "respiration area under curve": 1400}
    ]}
  ]
}
